# From PubChem BioAssay (EPA / NIEHS)
# Results filed as inconclusive are left out. The source made the active and inactive calls. How the source made its calls: active means hit-call score of the fitted dose curve at least 0.9, where 1 is the maximum; inconclusive means response in the unintended direction; inactive means score below 0.9.
# Columns and labels:
# [1] = VALA_TUBHUV_Agonist_CellCount: Viability Assessment in the VALA Sciences human Umbilical Vein Endothelial Tubule Formation (TUBHUV) Agonism Assay (AID 2284309)
# Procedure, shortened: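 Viability endpoint by fluorescent imaging of fixed nuclear/CD31-stained HUVEC–HDF co-cultures. Readout is cell count, fitted upward against 0.1% DMSO. Compound exposure was 72 h in 10 ng/ml VEGF, after 3-day co-culture priming.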
# [2] = VALA_TUBIPS_Antagonist_TubuleLength: VALA Sciences human iPS-derived Endothelial Tubule Formation (TUBIPS) Antagonist Assay (AID 2284313)
# Procedure, shortened: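 Tubule length was quantified by high-content imaging of CD31- and nuclear-stained cells, with 0.1% DMSO as neutral and 100 uM suramin as inhibition control. Compounds were applied for 3 days, in 10 ng/ml VEGF, to cultures pre-grown 3 days.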
# [3] = VALA_MIGHUV2_WoundArea: VALA Sciences human Umbilical Vein Endothelial Cell Migration (MIGHUV) Assay, Area of Scratch Wound after Recovery (AID 2284316)
# Procedure, shortened: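 Wound-area endpoint read by fluorescence imaging of Hoechst-stained nuclei after a 24 h recovery period following scratch of HUVEC monolayers (9000 cells/well). Chemicals dosed within 30 min post-scratch, triplicate 6-point series, 0.1% DMSO vehicle; Cytochalasin D positive control.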
# [4] = VALA_TUBHUV_Antagonist_TubuleLength: VALA Sciences human Umbilical Vein Endothelial Tubule Formation (TUBHUV) Antagonism Assay (AID 2284325)
# Procedure, shortened: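 Tubule length was imaged via CD31 immunofluorescence after a further 3-day compound exposure in 10 ng/ml VEGF, following 3-day pre-culture of HUVEC with HDF at 1:3. Vehicle 0.1% DMSO; suramin (100 uM) inhibition control.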
# [5] = VALA_TUBIPS_Agonist_TubuleLength: VALA Sciences human iPS-derived Endothelial Tubule Formation (TUBIPS) Agonism Assay (AID 2284311)
# Procedure, shortened: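 Agonist-mode readout is the gain in imaged tubule length versus DMSO baseline. It was measured by fluorescence high-content imaging 72 h after dosing human iPSC-derived endothelial cells.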
# [6] = VALA_MIGHUV2_Bcatenin: VALA Sciences human Umbilical Vein Endothelial Cell Migration (MIGHUV) Assay, Nuclear Translocation of beta-Catenin after Recovery (AID 2284315)
# Procedure, shortened: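 Nuclear beta-catenin imaged by immunofluorescence with Hoechst counterstain in fixed HUVEC, 24 h after scratch wounding and chemical addition. Six-point concentration-response in triplicate; activity scored as signal increase over 0.1% DMSO vehicle.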
SMILES,AC50 [1],outcome [2],AC50 [3],outcome [4],outcome [5],outcome [6]
CC(C)(C)c1ccc(CSc2cnn(C(C)(C)C)c(=O)c2Cl)cc1,20.3 µM (active),inactive,7.5 µM (active),inactive,–,–
N#Cc1nn(-c2c(Cl)cc(C(F)(F)F)cc2Cl)c(N)c1S(=O)C(F)(F)F (stereo not drawn),–,inactive,–,inactive,inactive,inactive
